Bioassay records deposited in PubChem by National Center for Advancing Translational Sciences (NCATS).
IL1B secr inh: inhibitors of inflammasome signaling (IL-1 beta secretion); THP-1 LPS/ATP IL-1B secretion, AlphaLISA, 16 h; stronger effect = lower value; activity change, % at 57.5 µM; 360,000 tested, 4.7% active; AID 743279; in the data active = activity change below about -50%; inconclusive = mostly about -30% to -49%
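THP-1 cells pretreated 1 hr with compounds (up to 57.5 uM final), then stimulated with LPS (250 ng/mL final) plus ATP (1.25 mM final); secreted IL-1B measured by AlphaLISA after 16 hr, decreased signal indicating inhibition.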
TDP1 cell noCPT: qHTS for Inhibitors of human tyrosyl-DNA phosphodiesterase 1 (TDP1): qHTS in cells in absence of CPT | Potency, µM (doses to about 46.2 µM), without a hit: top-dose activity change, negative = growth inhibition, usual class: inhibitors | DT40 Tdp1-/- hTDP1 cells, no CPT, ATP luminescence, 48 h | 420,000 tested, 15% active; also: potency is read from the fitted curve at half-maximal effect; nearly all actives have a fitted effect of over 55% in size
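No-CPT arm: Tdp1-/-;hTDP1 DT40 cells (400/well) plus compounds, incubated ≥48 hr at 37 °C. Readout CellTiter-Glo luminescence.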
HT1080-NT tox: kills 2HG-producing HT-1080-NT fibrosarcoma cells; HT-1080-NT fibrosarcoma viability, CellTiter-Glo ATP luminescence, 48 h; Potency, µM (titrated, usually from 46.1 µM), for inactives: at the top dose activity, negative = less viability, hits mostly cytotoxic; 360,000 tested, 1.6% active;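 also: NT is the 2HG producing partner of a matched IDH1 knockdown line; potency is read from the fitted curve at half-maximal effect; 0% = DMSO-treated cells and -100% = media-only wells without cells; nearly all actives have a fitted effect of over 55% in size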
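750 cells/well, RPMI + 5% FBS; 2 h settle, compound pin-transfer, 48 h at 37 degrees C. CellTiter-Glo 10 min RT, luminescence. Normalized to DMSO and media-only wells.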
DT40 TDP1 CPT: DT40-hTDP1 cell growth loss with CPT; AID 686979; chicken DT40 Tdp1-/-;hTDP1 cells + 20 nM CPT, ATP luminescence, 48 h; 420,000 tested, 12% active; Potency, µM (doses to about 46.2 µM), inactives show top-dose activity change, negative = growth inhibition, most hits filed as inhibitors; also: potency is read from the fitted curve at half-maximal effect; nearly all actives have a fitted effect of over 55% in size
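Chicken DT40 Tdp1-/- cells complemented with human TDP1, 400 cells/well, exposed to compounds plus 20 nM camptothecin for at least 48 h at 37 C; viability read as ATP content by CellTiter-Glo luminescence.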
HT1080 IDH1KD tx: toxicity to HT-1080 IDH1 knockdown cells (counter line); 360,000 tested, 2% active; HT-1080 IDH1 knockdown viability, ATP luminescence, 48 h; Potency, µM (series often up to 46.1 µM), inactives show top-dose activity, negative = toxicity, actives largely listed as cytotoxic; AID 686971;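 also: potency is read from the fitted curve at half-maximal effect; 0% = DMSO wells and -100% = cell-free medium wells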
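Assay cells: HT-1080 with IDH1 knockdown, 750 per well, RPMI/5% FBS. Exposure: 48 h at 37 °C following 2 h pre-incubation. Read: CellTiter-Glo luminescence; fitted concentration-response, curve class assigned.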
Starred values were filed as active, the others as inactive; ? = inconclusive; / = not tested or not shown. Shown are actives, neighbours in structure and some others; about 19% of the full set was active somewhere. Unless noted, calls follow the shape of the dose curve; as a rule, active = well fitted curve in the direction sought with a large enough effect; inconclusive = small, poorly fitted or top-dose-only effect, or another doubt; inactive = no such curve, though single readings can be large; an effect the other way counts as inactive or inconclusive. Unless noted, % is scaled to controls: 0 for no effect and ±100 for the full control effect.

SMILES	IL1B secr inh	TDP1 cell noCPT	HT1080-NT tox	DT40 TDP1 CPT	HT1080 IDH1KD tx
COc1ccc2c(ccn2S(=O)(=O)c2ccccc2)c1	0	?	1%	-15%	-1%
COc1ccc(-c2nc3c(c(SCC(=O)N4CCCCC4)n2)Cc2c(CO)cnc(C)c2O3)cc1	/	1.3µM*	/	2.6µM*	/
CC1CCc2c(sc(/N=C/c3ccco3)c2C(N)=O)C1 (configuration not stated)	-7	0%	6%	2%	10%
Nc1c(C(=O)NC2CC2)sc2nc3c(c(-c4ccco4)c12)CC/C3=C/c1ccco1	-75*	16µM*	-6%	18µM*	-12%
CCOc1ccc(NS(=O)(=O)c2ccc(NC(=O)C3CCCO3)cc2)cc1 (configuration not stated)	15	?	-6%	?	-16%
CCc1ccc(-n2c(=O)c3c4c(sc3n(Cc3cc(=O)n5c(C)cccc5n3)c2=O)CCC4)cc1	/	12µM*	/	?	/
C#CC1(O)CCC2C3CCc4cc(O)cc(C)c4C3CCC21C (configuration not stated)	2	?	0%	16µM*	-13%
CCOC(=O)C1=C(C)N=c2s/c(=C/c3cccc([N+](=O)[O-])c3O)c(=O)n2C1c1cc(OC)c(OC)c(OC)c1 (configuration not stated)	19	7.3µM*	-4%	?	4%
CN(C)c1ccc(/C=C/c2ccnc3ccccc23)cc1	/	16µM*	/	?	/
C=CCn1c(C)cc(C(=O)COc2ccc(C)nc2[N+](=O)[O-])c1C	12	21µM*	?	?	?
O=C(Oc1oc(-c2ccco2)nc1C=Nc1ccccc1)c1ccoc1	-68*	12µM*	-5%	5.2µM*	-3%
Cc1ccc(OCCCn2ccnc2)c(Br)c1	7	?	12%	-19%	-5%
CCN=C(NS(=O)(=O)c1ccc(Br)cc1)c1ccc(Cl)cc1	5	5%	-5%	-23%	1%
COc1ccccc1NC(=S)N/N=C/c1ccc(O)cc1	-101*	5.8µM*	-16%	7.3µM*	-9%
C[C@H]1CN([C@@H](C)CO)C(=O)CCCn2nncc2CO[C@@H]1CN(C)S(=O)(=O)c1ccccc1	18	1%	15%	0%	14%
CCN(C(=O)Cc1nc(-c2ccc(OC)cc2)no1)c1cccc(Cl)c1	/	16µM*	/	?	/
COc1cc(/C=N/NC(=O)NC23CC4CC(CC(C4)C2)C3)ccc1O	?	?	26µM*	-24%	?
CC(C)c1nn2c(=O)cc(COC(=O)c3ccccc3NC(=O)c3cccc(Cl)c3)nc2s1	/	18µM*	/	16µM*	/
CCC(=O)OCOc1ccc(/C=C2/CCC(CN(C)C)C2=O)cc1 (configuration not stated)	-1	2.9µM*	?	2.3µM*	16µM*
COc1ccc(Cl)cc1NS(=O)(=O)N1CCOCC1	8	20%	12%	-1%	8%
COc1ccc(OC)c2sc(N3CCN(C(=O)c4ccc([N+](=O)[O-])s4)CC3)nc12	10	?	0%	?	-11%
COc1ccc(CCN(C(=O)C(F)(F)F)C(C(=O)NC2CCCCC2)c2ccc(C)s2)cc1OC (configuration not stated)	4	9.2µM*	8%	12µM*	11%
Cc1cc(=O)[nH]c2cc(O)ccc12	23	4%	9%	5%	-6%
CCOC(=O)N1CCC(NC(=O)c2ccc3c(c2)N=C(CC)c2ccccc2S3)CC1	-22	?	?	?	?
Cc1ccccc1CN1C(=O)CSCC1(C)C(=O)NCc1ccccc1 (configuration not stated)	-15	-16%	8%	-5%	8%
SMILES	IL1B secr inh	TDP1 cell noCPT	HT1080-NT tox	DT40 TDP1 CPT	HT1080 IDH1KD tx
O=C(N1CCOCC1)N1CCN(S(=O)(=O)c2ccc(F)cc2)CC1	20	11%	-9%	-5%	-9%
Fc1ccc(Nc2cncc(-c3ccsc3)c2)cc1Cl	0	18µM*	4%	16µM*	-6%
COc1ccc(C(C(=O)NC2CCCC2)N(C(=O)CNC(=O)c2ccco2)c2cccnc2)cc1 (configuration not stated)	19	5%	-1%	2%	13%
CCC1=Nc2cc(C(=O)NCCN3CCOCC3)ccc2Sc2ccccc21	-12	-2%	0%	-3%	-4%
CCCN(CCC)S(=O)(=O)c1cccc(-c2csc(C)n2)c1	-55*	18µM*	-1%	?	1%
CCNc1nc(NCC)nc(N/N=C/c2ccc(O)c(O)c2)n1	19	-4%	-4%	23µM*	-7%
COc1cccc(-c2nc(CS(=O)CC(=O)N3CCN(c4cccc(C(F)(F)F)c4)CC3)c(C)o2)c1 (configuration not stated)	/	13µM*	/	13µM*	/
COc1ccc(-c2noc(-c3ccc(N4CCCC4)c([N+](=O)[O-])c3)n2)cc1OC	/	-16%	/	?	/
COc1ccc(CC(=O)NNC(=O)CSc2ccc(C)cc2)cc1	16	-11%	12%	2%	16%
Nc1ccnc(=O)[nH]1	22	6%	?	-9%	6%
O=[N+]([O-])c1ccc2nc(-[n+]3c(-c4ccccc4)cc(-c4ccccc4)cc3-c3ccccc3)[nH]c2c1	?	21µM*	-1%	23µM*	-13%
COc1ccc(C2CCCN2C(=S)Nc2cccc(Cl)c2C)cc1OC (configuration not stated)	-23	?	19%	?	-9%
CC(=O)N1N=C(c2ccccc2)CC1c1ccc(F)cc1 (configuration not stated)	8	?	-3%	-28%	6%
O=C(N/N=C\c1ccccn1)c1cccc(C(=O)N/N=C\c2ccccn2)n1	23	?	5%	-5%	-14%
